{
  "source": "PubChem BioAssay AID1822",
  "about": "(The Scripps Research Institute Molecular Screening Center, 2009)",
  "note": "Among all 290,000 compounds or so, about 3,500 (1.2%) were called active. Only a selection was taken, and actives are over-represented in it overall. Values without a mark were called inactive.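 The calls were made as follows: active = inhibition above the campaign mean inhibition over all tested compounds plus 3 SD (cut at about 28% in these data); inactive = the rest.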",
  "data": [
    {"test_system": "M18 aspartyl aminopeptidase (Plasmodium falciparum 3D7)", "assay": "inhibition of P. falciparum M18 aminopeptidase – biochemical, QFRET, recombinant enzyme, primary screen (AID 1822);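 also: 0% = plate median of test compound wells and 100% = 2 mM ZnCl2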", "conditions": "recombinant PfM18AAP, H-Glu-NHMec fluorogenic cleavage; at 7.35 µM; stronger effect = higher value", "values": [
      {"compound": "COc1cc(SC)ccc1C(=O)N(Cc1ccccc1)c1ccccc1", "inhibition": "0.45%"},
      {"compound": "CC(/C=C/C1(O)C(C)CC(=O)CC1(C)C)OC1OC(CO)C(O)C(O)C1O", "note": "(configuration not stated)", "inhibition": "49.9% (active)"},
      {"compound": "Oc1ccc(/C=N/NC2=NCCCCC2)c(O)c1", "inhibition": "40.1% (active)"},
      {"compound": "O=C(CN1CCCC1)Nc1sc2c(c1C(=O)Nc1ccccc1)CCCC2", "inhibition": "7.15%"},
      {"compound": "Cc1ccc2c(c1)sc1ncc(NC(=O)c3ccccc3)c(=O)n12", "inhibition": "-1.31%"},
      {"compound": "CCOc1ccc(/C=N/Nc2nncc(-c3ccccc3)n2)cc1OC", "inhibition": "8.38%"},
      {"compound": "O=c1oc2ccccc2cc1-c1cn(-c2ccccc2)c(=S)[nH]1", "inhibition": "11.4%"},
      {"compound": "Cc1cc([N+](=O)[O-])c(-c2ccc(/C=N/n3cnnc3)o2)cc1Cl", "inhibition": "40.4% (active)"},
      {"compound": "Cc1cc(C)n(-c2ccc(NC(=O)C3CCCCN3C(=O)c3cccs3)cc2)n1", "note": "(configuration not stated)", "inhibition": "10.7%"},
      {"compound": "O=C1CC(c2ccccc2)=NN1c1ccc([N+](=O)[O-])cc1", "inhibition": "0.8%"},
      {"compound": "CCN1CCN(c2cc3nc(C)n(Cc4ccccc4)c(=O)c3cc2NC(=O)c2ccccc2F)CC1", "inhibition": "-2.2%"},
      {"compound": "S=C(Nc1cccnc1)Nc1ccccn1", "inhibition": "11.1%"},
      {"compound": "COc1ccc(N/C=C(\\C2OC(=O)c3ccccc32)[N+](=O)[O-])cc1", "note": "(configuration not stated)", "inhibition": "38.8% (active)"},
      {"compound": "COc1ccc(-c2nonc2NC(=O)c2oc3ccc(F)cc3c2C)cc1OC", "inhibition": "2.64%"},
      {"compound": "CC(C)c1ccc(NC(=O)[C@@H](NC(=O)N2CC(=O)Nc3ccccc32)C(C)C)cc1", "inhibition": "-1.48%"},
      {"compound": "COc1ccc(/C(O)=C2\\C(=O)C(=O)N(Cc3ccco3)C2c2ccc(OC)cc2OC)cc1", "note": "(configuration not stated)", "inhibition": "8.22%"},
      {"compound": "Cc1ccc(CNC(=O)[C@@H](NC(=O)Cc2ccccc2)C(C)C)cc1", "inhibition": "5.66%"},
      {"compound": "CC1CCN(C(=O)C2CCN(S(=O)(=O)N3CCC4(CC3)OCCO4)CC2)CC1", "inhibition": "-6.53%"},
      {"compound": "COc1ccc(C(=O)NC2CC2)cc1OC1CCN(C/C=C/c2ccccc2)CC1", "inhibition": "-7.74%"},
      {"compound": "Clc1ccc(N/N=C/c2cccs2)nn1", "inhibition": "31.6% (active)"},
      {"compound": "O=C(CN1CCN(S(=O)(=O)c2cc(Cl)ccc2Cl)CC1)c1ccc(O)c(O)c1", "inhibition": "71.5% (active)"},
      {"compound": "COc1cc(/C=N/NC(=S)Nc2cccnc2)cc(OC)c1O", "inhibition": "44.8% (active)"},
      {"compound": "CN(C)[C@@H]1C(=O)C(C(N)=O)=C(O)[C@@]2(O)C(=O)C3=C(O)c4c(O)ccc(Cl)c4[C@@H](O)[C@H]3C[C@@H]12", "inhibition": "37% (active)"},
      {"compound": "Cc1cc(NC(=O)CCC(=O)N(Cc2ccccc2)C(C(=O)NC2CCCC2)c2ccc(C)o2)no1", "note": "(configuration not stated)", "inhibition": "8.33%"},
      {"compound": "O=C(C1CCCO1)N1CCN(S(=O)(=O)c2ccc(Br)cc2)CC1", "note": "(configuration not stated)", "inhibition": "-7.44%"},
      {"compound": "CCOC(=O)c1ccc(NC(=S)N2CCN(c3ccccn3)CC2)cc1", "inhibition": "0.52%"},
      {"compound": "COc1cccc(NC(=O)Nc2nnc(N3CCCCC3C)s2)c1", "note": "(configuration not stated)", "inhibition": "0.21%"},
      {"compound": "N#Cc1c(-c2ccccc2)nc(SCc2cccc(C(F)(F)F)c2)[nH]c1=O", "inhibition": "0.63%"},
      {"compound": "O=C(NC1Cc2ccccc2C1)c1cc(COc2cccc(C(F)(F)F)c2)on1", "inhibition": "0.88%"},
      {"compound": "Cc1ccnc(NC(=O)C2CCN(S(=O)(=O)c3c(C)c(C)cc(C)c3C)CC2)c1", "inhibition": "3.42%"},
      {"compound": "COc1cccc2cc(-c3cc(=O)oc4cc(C)c(O)cc34)oc12", "inhibition": "41.3% (active)"},
      {"compound": "O=C(CN1CCOC1=O)N1CCCC(Nc2ccc(F)c(F)c2)C1", "note": "(configuration not stated)", "inhibition": "-0.1%"},
      {"compound": "CC(=O)c1ccc(NC(=O)Nc2ccc([N+](=O)[O-])cc2C)cc1", "inhibition": "-10.5%"},
      {"compound": "CSC(=S)N/N=C/c1c[nH]c2ccccc12", "inhibition": "9.14%"},
      {"compound": "ClC1(Cl)CC1CSc1ncn[nH]1", "note": "(configuration not stated)", "inhibition": "34.4% (active)"},
      {"compound": "O=C(CCc1nnc2ccc(NCc3ccco3)nn12)Nc1cc(F)ccc1F", "inhibition": "26%"},
      {"compound": "Cc1nn(CC(=O)NC2CCCCC2)c(=O)c2cccn12", "inhibition": "-6.41%"},
      {"compound": "Cc1ccc(C)c(NC(=O)CSc2nc3c(oc4ccccc43)c(=O)n2-c2ccccc2)c1", "inhibition": "2.4%"},
      {"compound": "CN(C)c1ccc(CNC(=O)CN2C(=O)COc3ccc(S(=O)(=O)N4CCCC4)cc32)cc1", "inhibition": "4.42%"},
      {"compound": "CCn1c(SCC(=O)Nc2ccc(Br)cc2)nc2sc3c(c2c1=O)CCN(C)C3", "inhibition": "7.65%"},
      {"compound": "C=CCOc1cccc(CNCc2cccnc2)c1", "inhibition": "-17.3%"},
      {"compound": "O=S(=O)(c1ccc(NC(=S)NN=C(C2CC2)C2CC2)cc1)N1CCOCC1", "inhibition": "34.2% (active)"},
      {"compound": "Clc1ccc(Cc2nn3c(-c4ccncc4)nnc3s2)cc1", "inhibition": "8.22%"},
      {"compound": "O=C(Nc1cccc(Cl)c1)C1CCCN(c2cnccn2)C1", "note": "(configuration not stated)", "inhibition": "-0.72%"},
      {"compound": "O=[N+]([O-])c1ccc(N2CCSCC2)cc1O", "inhibition": "7.26%"},
      {"compound": "Cc1cccc(N(Cc2ccccc2)C(=O)c2ccccc2F)c1", "inhibition": "0.68%"},
      {"compound": "Cc1c(CC(=O)N2CCN(C(=O)C3COc4ccccc4O3)CC2)c(=O)oc2c(O)c(O)ccc12", "note": "(configuration not stated)", "inhibition": "56.5% (active)"},
      {"compound": "CCCCN(Cc1ccccc1)C(=O)C1CCN(Cc2sccc2C)CC1", "inhibition": "10.9%"},
      {"compound": "Cc1cccc(OCC(=O)NC2CC(C)(C)NC(C)(C)C2)c1", "inhibition": "7.98%"},
      {"compound": "COc1ccc(CNC(=O)CN(C(=O)c2csnn2)c2cnc3ccccc3c2)cc1", "inhibition": "3.77%"},
      {"compound": "CNC(=O)/C(C#N)=C/c1c(F)cccc1Cl", "inhibition": "-1.65%"},
      {"compound": "O=C(c1ccccc1F)N1CCN(S(=O)(=O)c2ccc(Br)cc2)CC1", "inhibition": "1.79%"},
      {"compound": "COc1ccc(OC)c2sc(NC(=O)C3COc4ccccc4O3)nc12", "note": "(configuration not stated)", "inhibition": "-7.49%"},
      {"compound": "O=C(CN1C(=O)NC2(CCCCC2)C1=O)NCCc1c[nH]c2ccccc12", "inhibition": "0.15%"},
      {"compound": "O=C(CSc1nc2ccc([N+](=O)[O-])cc2[nH]1)c1ccc(Cl)cc1", "inhibition": "3.49%"},
      {"compound": "CC(=O)NC(=S)NNC(=O)c1ccc(Br)cc1", "inhibition": "10.7%"},
      {"compound": "O=C1c2ccccc2C(=O)N1CCOc1ccc(F)cc1", "inhibition": "-6.45%"},
      {"compound": "CCSc1nc2sc3c(c2c(=O)[nH]1)CC(C)(C)OC3", "inhibition": "-5.01%"},
      {"compound": "CCOc1ccc(-n2c(O)c(/C=N/c3ccnn3Cc3ccncc3)c3ccccc3c2=O)cc1", "inhibition": "5.65%"},
      {"compound": "Cc1ccc(CNC(=O)c2c(-c3ccccc3)noc2C)cc1", "inhibition": "12.7%"},
      {"compound": "Cc1ccc(S(=O)(=O)N2CCCC(C(=O)N3CCN(C)CC3)C2)cc1", "note": "(configuration not stated)", "inhibition": "-0.92%"},
      {"compound": "CC1CCN(C(=O)c2ccc3c(=O)n4c(nc3c2)CCCCC4)CC1", "inhibition": "-5.35%"},
      {"compound": "O=c1nc(N/N=C/c2ccco2)cn[nH]1", "inhibition": "52.8% (active)"},
      {"compound": "C=CCN(C(=O)Nc1ccc2oc(C)nc2c1)c1ccccc1", "inhibition": "13%"},
      {"compound": "COc1ccc(Br)cc1/C=N/n1c(C)nnc1C", "inhibition": "0.59%"},
      {"compound": "CC(C)C(=O)Nc1nnc(SCC(=O)N2C(C)CCCC2C)s1", "note": "(configuration not stated)", "inhibition": "-5.69%"},
      {"compound": "COc1cccc(-n2c(N)cc(=O)nc2SCC(=O)Nc2cc(C)on2)c1", "inhibition": "-2.14%"},
      {"compound": "COc1cc(/C=N/O)ccc1OCc1ccc([N+](=O)[O-])cc1", "inhibition": "2.23%"},
      {"compound": "CCOc1ccc(/C=N\\NC(=O)c2c(C)nc3cc(C)ccn23)cc1", "inhibition": "-0.74%"},
      {"compound": "CCN(CC)c1ccc(NC(=O)CCc2nnc3ccc(N4CCCCC4)nn23)c(C)c1", "inhibition": "34.1% (active)"},
      {"compound": "COc1ccc2oc(=O)cc(-c3cc4ccccc4o3)c2c1", "inhibition": "21.1%"},
      {"compound": "CCOc1ccc(/C=N/NC(=O)CSc2ccccn2)cc1O", "inhibition": "-7.37%"},
      {"compound": "COc1ccc(/C=C/C(=O)Nc2cccnc2)cc1OC", "inhibition": "-3.57%"},
      {"compound": "CCC(C)[C@H](NC(=O)N1CCn2c1nc1ccccc12)C(=O)NCc1ccc(OC)cc1", "note": "(some centres not stated)", "inhibition": "9.53%"},
      {"compound": "O=C(Nc1ccccc1)Nc1nnc(COc2ccccc2F)s1", "inhibition": "-2.7%"},
      {"compound": "O=C(OCc1ccc([N+](=O)[O-])cc1)C1CC(=O)N(Cc2ccccc2Cl)C1", "note": "(configuration not stated)", "inhibition": "-11.3%"},
      {"compound": "CSc1nccc(NC(=O)c2ccc(C(C)(C)C)cc2)n1", "inhibition": "-0.09%"},
      {"compound": "COc1ccc(C)cc1Nc1nc(-c2c(C)[nH]c3ccccc23)cs1", "inhibition": "-5.8%"},
      {"compound": "COc1cc(C)c(C)cc1S(=O)(=O)N1CCCc2ccccc21", "inhibition": "-5.85%"},
      {"compound": "COc1ccc(/C=C(\\C#N)C(=O)ONC2=NCCCCC2)cc1", "inhibition": "3.59%"},
      {"compound": "CSCC[C@H](NC(=O)N1CCn2c1nc1ccccc12)C(=O)NC1CCCCC1", "inhibition": "2.15%"},
      {"compound": "Cc1ccc(NC(=O)c2c(NC(=O)CCC(=O)O)sc3c2CCCCC3)cc1", "inhibition": "36.1% (active)"},
      {"compound": "Cc1cccc([C@@H]2[C@@H]3C(=O)N(Cc4ccccc4)C(=O)[C@@H]3[C@]3(C)C(=O)N(c4ccc(Br)cc4)C(=O)N23)c1", "inhibition": "-12%"},
      {"compound": "CC(C)(C)c1nnc(N/N=C/c2ccc(O)cc2)n(N)c1=O", "inhibition": "44.5% (active)"},
      {"compound": "O=C(CCN1c2ccccc2Sc2ccccc21)Nc1ccccc1", "inhibition": "6.09%"},
      {"compound": "CN(C)S(=O)(=O)c1cccc(NC(=S)N/N=C/C(=O)c2ccccc2)c1", "inhibition": "29.6% (active)"},
      {"compound": "Oc1ccc(-c2csc(Nc3cccnc3)n2)cc1", "inhibition": "55.7% (active)"},
      {"compound": "Fc1ccccc1COc1cccc2cccnc12", "inhibition": "-17.2%"},
      {"compound": "CC(C)=CCN1CCN(CCCc2ccccc2)CC1CCO", "note": "(configuration not stated)", "inhibition": "-4.62%"},
      {"compound": "COc1ccc2c(CC(=O)N3CCc4cc(OC)c(OC)cc4C3)coc2c1", "inhibition": "3.64%"},
      {"compound": "CC(=O)N(C)c1ccc(NC(=O)C(F)(F)F)cc1", "inhibition": "-1.27%"},
      {"compound": "COc1ccc(C(=O)NC(=S)NNC(=O)c2c(-c3ccccc3)noc2C)cc1", "inhibition": "5.86%"}
    ]}
  ]
}
